Screening data as filed in PubChem BioAssay.
FBW7 activator – activators of human E3 ligase FBW7; AID 1259310; 650,000 tested, 0.13% active; AlphaScreen FBW7–phospho-cyclin E peptide binding, activator screen; normalized activity (activation), % at 26.1 µM; Q969H0; in the data active means normalized activity above about 1.9%;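 further: purified mutant Fbw7 with reduced substrate affinity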
GPR151 ag – human GPR151 activation | PathHunter beta-arrestin GPR151 cells, luminescence | 650,000 tested, 1% active | AID 1508602 | Q8TDV0 | activation, % at 11.2 µM; in the data active means activation above about 4.9%
Target sequence (Q8TDV0 whole entry, looked up): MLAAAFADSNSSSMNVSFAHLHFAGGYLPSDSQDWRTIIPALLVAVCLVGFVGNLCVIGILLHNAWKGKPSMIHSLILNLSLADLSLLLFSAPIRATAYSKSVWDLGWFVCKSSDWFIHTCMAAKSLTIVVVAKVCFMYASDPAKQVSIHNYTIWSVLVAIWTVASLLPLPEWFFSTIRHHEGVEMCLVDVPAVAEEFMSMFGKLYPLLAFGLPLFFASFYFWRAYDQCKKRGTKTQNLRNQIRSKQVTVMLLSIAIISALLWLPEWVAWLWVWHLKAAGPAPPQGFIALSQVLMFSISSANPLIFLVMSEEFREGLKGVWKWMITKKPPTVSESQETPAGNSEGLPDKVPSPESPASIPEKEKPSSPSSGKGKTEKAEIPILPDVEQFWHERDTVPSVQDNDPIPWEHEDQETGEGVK
MITF primary – inhibitors of human MITF; O75030; AlphaScreen MITF homodimerization, bead proximity signal; inhibition, % at 2.6 µM; 650,000 tested, 0.91% active; in the data active means inhibition above about 50%
TEAD-YAP block – TEAD-YAP interaction inhibition. HEK-TIYL cells, TEAD-Gal4/YAP UAS-luciferase luminescence. inhibition, % at 9.12 µM. 640,000 tested, 1.4% active. AID 1259422; in the data active means inhibition above about 32%
Each line names hits and unclear results; the compound was inactive in the other large screens. This is a sample that favours compounds with a hit; in the whole collection about 3.5% have one here.

O=C1/C(=C\c2ccco2)CCC/C1=C\c1ccco1	MITF primary 83
CCOC(=O)c1c(-c2ccccc2)csc1NC(=O)CCN1CCN(C)CC1	none
COc1cc(OC)c(OC)cc1/C=C(/C#N)c1ccc([N+](=O)[O-])cc1	none
Cc1ccccc1C(=O)NC1(C(F)(F)F)C(=O)Nc2c1c(=O)[nH]c(=O)n2C (centres undefined)	none
Cc1ccc2nc(-c3ccc4c(c3)NC(=O)CO4)cn2c1	none
CSc1ccc(C2C=C(c3ccc(Cl)cc3)Nc3ncnn32)cc1 (centres undefined)	none
Cc1cnc(Nc2cccnc2)nc1NCc1ccccc1	TEAD-YAP block 33
Cc1cc(N2CCN(c3nc4ccccc4s3)CC2)n2ncnc2n1	TEAD-YAP block 51
C=CCSc1nnc2c(n1)OC(c1ccc3c(c1)OCO3)Nc1ccccc1-2 (centres undefined)	none
COc1cc(-c2nc3cnccn3c2NC2CCCC2)cc(OC)c1OC	TEAD-YAP block 32.0
COc1c(C)c2c(c(O)c1C/C=C(\C)CCC(=O)OCCN1CCOCC1)C(=O)OC2	TEAD-YAP block 48
COc1ccc(CC2(C)OC(c3cccs3)=NN2C(C)=O)cc1 (centres undefined)	TEAD-YAP block 36.3
O=C(N/N=C/c1cc([N+](=O)[O-])ccc1O)c1ccccc1O	MITF primary 87
CC(O)C12c3ccccc3C(c3ccccc31)C1C(=O)N(c3ccccc3F)C(=O)C12 (centres undefined)	FBW7 activator 2.2
CCOC(=O)C1=C(C)N=c2s/c(=C/c3ccccc3F)c(=O)n2C1c1ccccc1Cl (centres undefined)	none
Cc1sc2ncc(C(=O)NC(Cc3ccccn3)C(F)(F)F)c(=O)n2c1C (centres undefined)	none
O=C(Cc1ccccc1)N/N=C/c1ccc(O)c(I)c1	none
COc1cccc(-c2cnn3c(N4CCC[C@H]4CO)ccnc23)c1	TEAD-YAP block 59
O=C(CSc1nnc2ccc(-c3ccc(F)cc3)nn12)NCc1ccccc1	TEAD-YAP block 41
O=C1/C(=C/C=C/c2ccco2)CCC/C1=C\C=C\c1ccco1	MITF primary 64
COc1ccc(-c2ccc(/C=C(\C#N)C(=O)Nc3ccccc3C(=O)O)o2)c([N+](=O)[O-])c1	none
Cc1ccc(C)c(N2C(=O)C3C4CCC(C4)C3C2=O)c1 (centres undefined)	none
Fc1ccc(-c2cc(NCCCn3ccnc3)nc(-c3ccncc3)n2)cc1	none
O=S(=O)(NCc1cccs1)c1ccc(Cc2ccc(S(=O)(=O)NCc3cccs3)cc2)cc1	TEAD-YAP block 33.6
COC(=O)/C=C1\Nc2cc(C)ccc2OC1=O	none
O=C1CCCN1CCCNc1nc(N2CCc3ccccc3C2)nc2c1ncn2CCN1CCCC1=O	none
C=CCn1c(SCC(=O)N2CCN(c3ccccc3)CC2)nnc1-c1ccccc1O	TEAD-YAP block 33
CN(C)c1ccc(Nc2nc(N3CCOCC3)c3ccccc3n2)cc1	TEAD-YAP block 42
Oc1c(Cl)cc(CN2CCN(c3cccc(C(F)(F)F)c3)CC2)c2cccnc12	TEAD-YAP block 69.5
O=C1NC(CC(=O)N2CCCCC2c2nc3ccccc3[nH]2)c2ccccc21 (centres undefined)	none
CCOc1cc(C2C(C#N)=C(N)Oc3n[nH]c(COC)c32)ccc1O (centres undefined)	none
COc1ccc(Nc2nc(-c3cc(OC)c(OC)c(OC)c3)nc3ccccc23)cc1OC	none
COc1cc(/C=C2\C(=O)ON=C2C)ccc1O	MITF primary 60
CCOC(=O)c1c(NC(=O)CSc2nnc(CNC(=O)c3ccc(OC)cc3)n2-c2cccc(C)c2)sc2c1CCCC2	none
CCNC(=O)C(Cc1ccccc1)NC(C)=O (centres undefined)	none
COc1cc(C(=O)NCc2ccccc2)c([N+](=O)[O-])cc1OC	none
Clc1ccc(CN2CCC(c3nc(-c4cccs4)no3)CC2)s1	none
CN1CCN(CC(=O)N2c3ccccc3Sc3ccccc32)CC1	none
Cc1cc(C)nc(N(C)C(=O)CC(C)(C)n2cccc2)n1	none
O=[N+]([O-])c1ccccc1/C=C/CN1CCSCC1	none
COc1ccc(N2CCN(C(=O)c3ccc(CSc4ccc(Cl)cc4)cc3)CC2)cc1	none
Cc1cccc2nc(NC(=O)c3ccc(Oc4ccccc4)cc3)sc12	TEAD-YAP block 52
c1ccc(-n2cnc3c(NC4CC4)nc(Nc4ccccn4)nc32)cc1	TEAD-YAP block 47.0
CCOc1cc(C2C(C#N)=C(N)Oc3c2ccc2ccccc32)cc(Br)c1O (centres undefined)	TEAD-YAP block 65
CCCOC(=O)C1=C(C)NC2=C(C(=O)CC(c3ccc(OC)c(OC)c3)C2)C1c1cccc(Cl)c1 (centres undefined)	TEAD-YAP block 35
CCOc1ccc(NC(=O)c2ccc(F)c(S(=O)(=O)N(Cc3ccco3)CC3CCCO3)c2)cc1 (centres undefined)	TEAD-YAP block 46.2
